NPR1 antag – Natriuretic polypeptide receptor (hNpr1) antagonism - Primary qHTS; 76,000 tested, 1.6% active; HEK293 hNpr1 GloSensor cGMP, ANP-stimulated luminescence; Potency, µM (doses to about 46.3 µM), inactives show top-dose activity change, negative = inhibition, usual class: inhibitors; Atrial natriuretic peptide receptor 1 (Homo sapiens), P16066; note: % is set by controls: 0 for no effect and ±100 for the full control effect; nearly all actives have a fitted effect of over 60% in size
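HEK293 cells stably expressing human Npr1 and cGMP GloSensor pGS-40F, loaded 2 h with 2% GloSensor reagent, given compound 30 min at room temperature. Luminescence read before and 20 min after 0.1 nM hNppA.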
GPT2 inhibitor – Primary qHTS assay for inhibitors of Glutamate pyruvate transaminase 2 (GPT2) | Alanine aminotransferase 2 (Homo sapiens), Q8TD30 | Recombinant GPT2, coupled pyruvate oxidase/HRP Amplex Red fluorescence | Potency, µM (doses to about 57.7 µM), for the others: at the top dose activity change, negative = inhibition, usual class: inhibitors | 100,000 tested, 0.25% active | AID 1671188, 2021; active = well fitted inhibition curve with a large enough effect; inconclusive = small, poorly fitted or top-dose-only effect; note: % is set by controls: 0 for no effect and ±100 for the full control effect; nearly all actives have a fitted effect of over 60% in size
Target sequence (Q8TD30 whole entry, looked up): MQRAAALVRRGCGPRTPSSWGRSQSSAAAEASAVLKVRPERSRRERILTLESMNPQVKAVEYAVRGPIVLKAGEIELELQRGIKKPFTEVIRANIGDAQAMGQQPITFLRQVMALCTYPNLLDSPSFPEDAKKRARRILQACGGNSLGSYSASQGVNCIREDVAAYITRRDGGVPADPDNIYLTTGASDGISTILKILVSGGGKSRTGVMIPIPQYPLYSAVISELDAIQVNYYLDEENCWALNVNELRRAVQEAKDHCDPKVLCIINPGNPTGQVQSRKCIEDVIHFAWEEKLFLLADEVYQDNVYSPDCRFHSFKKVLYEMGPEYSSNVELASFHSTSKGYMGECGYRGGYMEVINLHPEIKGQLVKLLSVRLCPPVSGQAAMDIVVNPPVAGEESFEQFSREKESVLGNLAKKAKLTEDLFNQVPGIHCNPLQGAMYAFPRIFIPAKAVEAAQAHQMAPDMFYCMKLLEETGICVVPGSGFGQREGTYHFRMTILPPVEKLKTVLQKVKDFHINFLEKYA
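Inhibition is scored from Amplex Red fluorescence generated when pyruvate oxidase and HRP act on pyruvate released by GPT2. Reactions contain 10ng/uL enzyme, 250uM a-KG and 2mM L-alanine and run 30 min at room temperature.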
NPR1 antag cnf – Natriuretic polypeptide receptor (hNpr1) antagonism - Confirmation. HEK293 hNpr1 cGMP GloSensor luminescence, ANP-stimulated. shares compounds with NPR1 antag. AID 1347044, 2019. Potency, µM (doses to about 57.6 µM), without a hit: at the highest dose activity change, negative = inhibition, usual class: inhibitors. 1,400 tested, 76% active; note: nearly all actives have a fitted effect of over 70% in size
Npr2 selectivity – Natriuretic polypeptide receptor (hNpr2) antagonism - Subtype selectivity assay; AID 1347046, 2019; 1,400 tested, 67% active; Potency, µM (titrated, usually from 57.6 µM), inactives show top-dose activity change, negative = inhibition, actives largely listed as inhibitors; shares compounds with NPR1 antag; HEK293 hNpr2 GloSensor cGMP luminescence, CNP-stimulated; note: nearly all actives have a fitted effect of over 70% in size
FLuc inh counter – Natriuretic polypeptide receptor (hNpr1) antagonism - Confirmation firefly luciferase (FLuc) inhibition counterscreen | shares compounds with NPR1 antag | purified FLuc enzyme, luminescence, Km substrate | Potency, µM (highest dose often 57.6 µM), without a hit: at the top dose activity change, negative = inhibition, hits mostly inhibitors | 1,400 tested, 0.7% active; active = well fitted inhibition curve with a large enough effect; inconclusive = small, poorly fitted or top-dose-only effect; note: 0% is about no effect
GloSensor cGMP – Natriuretic polypeptide receptor (hNpr1) antagonism - Counterscreen GloSensor control cell line; shares compounds with NPR1 antag; HEK293 GloSensor cGMP, SNP-stimulated, luminescence; Potency, µM (titrated, usually from 57.6 µM), for the others: top-dose activity change, negative = inhibition, actives largely listed as inhibitors; 1,400 tested, 69% active; AID 1347051, 2019; note: % is set by controls: 0 for no effect and ±100 for the full control effect; nearly all actives have a fitted effect of over 70% in size
* marks the source's active call; other numbers are inactive results; [ ] = remark or other dose. This excerpt belongs to a sample that is enriched for hits. Unless noted, calls come from the whole dose curve. Potency is the fitted concentration of half-maximal effect.

How did Cc1nc(-c2cccc(Cl)c2)n(CC(=O)NC(C)CCc2ccccc2)c(=O)c1CCO (stereo not drawn) do in these assays?
NPR1 antag: -12.9%; GPT2 inhibitor: inconclusive

How did O=C(Nc1ccc(Oc2ccccc2)cc1)N[C@H]1CO[C@H]2[C@@H]1OC[C@@H]2n1nnnc1Oc1ccc(-n2ccnc2)cc1 do in these assays?
NPR1 antag: 11.2µM*; GPT2 inhibitor: 1.1%; NPR1 antag cnf: 21.7µM*; Npr2 selectivity: 21.7µM*; FLuc inh counter: -1.1%; GloSensor cGMP: 17.2µM*

What do the screens show for `CN(Cc1cnn(C)c1)Cc1ccccc1OCC(O)CN1CCCCC1` (stereo not drawn)?
NPR1 antag: -1.2%; GPT2 inhibitor: inactive

What do the screens show for `COc1cccc(C(=O)N2CCC(N3C[C@H](O)C[C@H]3C(=O)NCc3ccc(C)o3)CC2)c1`?
NPR1 antag: 6.9%; GPT2 inhibitor: inactive

How did O=C(c1[nH]nc2c1CCc1ccccc1-2)N1CCC(c2noc(-c3cccnc3)n2)C1 (stereo not drawn) do in these assays?
NPR1 antag: 12.6µM*; GPT2 inhibitor: inactive; NPR1 antag cnf: 21.7µM*; Npr2 selectivity: 24.3µM*; FLuc inh counter: -2.9%; GloSensor cGMP: 21.7µM*

Results for Cc1nn2c(c1-c1ccccc1OCc1ccccc1)N(Cc1ccc(C(=O)O)s1)CCC2 ?
NPR1 antag: 6.31µM*; GPT2 inhibitor: -19.8%; NPR1 antag cnf: 5.44µM*; Npr2 selectivity: 7.69µM*; FLuc inh counter: -8.9%; GloSensor cGMP: 6.11µM*

Results for O=C(C1CCCN(C(=O)C2CCCC2)C1)N1CCC(N2Cc3cccn3C2=O)CC1 (stereo not drawn) ?
GPT2 inhibitor: inactive

What do the screens show for `COc1ccccc1-c1[nH]nc2ncc(C(=O)NCc3ccccc3)nc12`?
NPR1 antag: 2.2%[70.6 µM]; GPT2 inhibitor: 4.2%[88.5 µM]

Results for COc1cccc(CC(=O)N2CCCn3nc(C)c(-c4ccccc4Oc4ccccc4)c32)c1 ?
NPR1 antag: inconclusive; GPT2 inhibitor: inconclusive; NPR1 antag cnf: inconclusive; Npr2 selectivity: 19.3µM*; FLuc inh counter: 1.2%; GloSensor cGMP: -17.5%

How did Cc1nn2c(c1-c1ccccc1C(C)C)N(C(=O)Cc1ccc(O)cc1)CCC2 do in these assays?
NPR1 antag: -2.0%[70.6 µM]; GPT2 inhibitor: 3.8%[88.5 µM]

Results for CN(C)c1cccc(C(=O)N2CCCC(n3cc(-c4nc(C5CC5)no4)nn3)C2)c1 (stereo not drawn) ?
NPR1 antag: -21.1%; GPT2 inhibitor: 2.7%

How did COc1cccc(CCC(=O)N2CCC(Cc3nc(-c4cnccn4)no3)CC2)c1 do in these assays?
NPR1 antag: 2.4%; GPT2 inhibitor: 3.2%

Results for Cc1nn2c(c1-c1ccccc1-c1ccccc1)N(Cc1ccc(O)cc1)CCC2 ?
NPR1 antag: 3.55µM*; GPT2 inhibitor: -7.1%[88.5 µM]; NPR1 antag cnf: 2.8µM*; Npr2 selectivity: 4.98µM*; FLuc inh counter: 1.8%[86.2 µM]; GloSensor cGMP: 3.53µM*

How did O=C(Nc1ccc(Cl)cc1)c1nc2c(o1)CCN(CC1CC1)CC2 do in these assays?
NPR1 antag: inconclusive; GPT2 inhibitor: inactive; NPR1 antag cnf: inconclusive; Npr2 selectivity: -25.8%[86.2 µM]; FLuc inh counter: -22.2%[86.2 µM]; GloSensor cGMP: inconclusive

What do the screens show for `O=C(NCc1ccncc1)c1nc2c(o1)CCN(Cc1ccccc1F)CC2`?
NPR1 antag: inconclusive; GPT2 inhibitor: 1.0%[88.5 µM]

Results for O=C1CCCN1CCN1CCOc2c(O)cc(-c3csc4ccccc34)cc2C1 ?
NPR1 antag: 2.3%; GPT2 inhibitor: 4.3%

What do the screens show for `COc1ccccc1Nc1ncc2c(n1)CN(C(=O)Cc1ccc3c(c1)OCO3)CCN2`?
NPR1 antag: -15.0%[70.6 µM]; GPT2 inhibitor: -21.3%[88.5 µM]

What do the screens show for `CN(C)c1ccc(C(=O)N[C@H]2CO[C@H]3[C@@H]2OC[C@@H]3n2nnnc2Oc2cccc(N(C)C)c2)cc1`?
NPR1 antag: 11.2µM*; GPT2 inhibitor: 2.1%; NPR1 antag cnf: 13.7µM*; Npr2 selectivity: 15.3µM*; FLuc inh counter: -3.0%; GloSensor cGMP: 12.2µM*

Results for O=C(C1CCCO1)N1CCN(Cc2ccc(=O)n(CC3CC3)c2)CC1 (stereo not drawn) ?
NPR1 antag: -12.5%; GPT2 inhibitor: -25.2%

Results for Cc1ccsc1C(=O)N1CCC2(CCCCO2)CC1 ?
NPR1 antag: -3.6%; GPT2 inhibitor: inactive

Results for CC(=O)Nc1ccccc1-c1c(C)nn2c1N(C(=O)c1ccc(Oc3ccccc3)cc1)CCC2 ?
NPR1 antag: 11.2µM*; GPT2 inhibitor: inconclusive; NPR1 antag cnf: 19.3µM*; Npr2 selectivity: 17.2µM*; FLuc inh counter: 1.4%; GloSensor cGMP: 17.2µM*

How did COc1ccc(-c2cc(N3CCC(NC(=O)C4(c5ccccc5)CC4)CC3)n[nH]2)cc1 do in these assays?
NPR1 antag: -9.2%; GPT2 inhibitor: -0.2%

Results for O=C1CC(c2ccccc2)N(C(=O)CNC(=O)Nc2ccc3c(c2)OCCO3)CCCCCN1 (stereo not drawn) ?
NPR1 antag: -2.4%; GPT2 inhibitor: 2.7%

How did COc1ccc(CC(=O)N2CCC(Cc3nc(-c4ccccc4)no3)CC2)cc1 do in these assays?
NPR1 antag: 7.08µM*; GPT2 inhibitor: inactive; NPR1 antag cnf: 9.68µM*; Npr2 selectivity: 12.2µM*; FLuc inh counter: -0.3%; GloSensor cGMP: 10.9µM*

What do the screens show for `COc1ccc(C(=O)N2CCCn3nc(C)c(-c4ccccc4-c4ccccc4)c32)cc1`?
NPR1 antag: -21.8%[70.6 µM]; GPT2 inhibitor: -29.6%[88.5 µM]

How did CN(C)c1ccc(C(=O)N2CCC3(CC2)N=C(c2ccc(Br)cc2)NO3)cc1 do in these assays?
NPR1 antag: 11.2µM*; GPT2 inhibitor: inactive; NPR1 antag cnf: 19.3µM*; Npr2 selectivity: 21.7µM*; FLuc inh counter: 0.3%; GloSensor cGMP: 15.3µM*

Results for CCN(CC)C(=O)N1CCC(c2noc(COc3ccc(F)cc3)n2)C1 (stereo not drawn) ?
GPT2 inhibitor: 1.4%

Results for COc1ccc(OC)c(CNC(=O)c2cccc3c2CCN3C(=O)c2ccc(F)cc2)c1 ?
NPR1 antag: inconclusive; GPT2 inhibitor: -12.4%; NPR1 antag cnf: inconclusive; Npr2 selectivity: inconclusive; FLuc inh counter: 3.7%; GloSensor cGMP: inconclusive

What do the screens show for `NC(=O)N1CCCC(C(=O)NCCc2noc(-c3ccccc3)n2)C1` (stereo not drawn)?
NPR1 antag: 2.3%; GPT2 inhibitor: -6.1%

Results for COc1ccc(-c2noc(CC3CCN(C(=O)COc4cccc(C)c4)CC3)n2)cc1 ?
NPR1 antag: 15.8µM*; GPT2 inhibitor: inactive; NPR1 antag cnf: 21.7µM*; Npr2 selectivity: 24.3µM*; FLuc inh counter: 4.9%; GloSensor cGMP: 24.3µM*
